Measurements taken from paper PMC7819943, “Rice protein-binding microarrays: a tool to detect cis-acting elements near promoter regions in rice”.
In all, about 68,000 sequences were measured (“fluorescence intensity (a.u.)”: median about 9,100, highest 2% from about 16,000 on). The sample holds the highest values, similar sequences and a random draw of the others, so the mix is not that of the screen.

Molecular target: OsWRKY34 (Oryza sativa, UniProt Q0JBA9 1-250)
Experiment: protein-binding microarray (RPBM); PBS, 2% BSA, 51.3 ng/ul salmon testes DNA, 50 uM zinc acetate, 200 nM TF, 25 C, 1 h; high values mean tight binding
Conditions: protein: recombinant; tags: N-terminal polyhistidine and DsRed monomer fusion (pET32a); label: CyDye5-dUTP incorporated in the synthesized complementary strand; 3' TTTTT single-stranded linker to array surface; dsDNA, one strand shown
Procedure, shortened: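 An Axon 4000B scanner gave the binding signal as per-feature fluorescence intensity in arbitrary units. This followed washing of a custom Agilent array that had been incubated for 1 h at 25 °C with 200 nM protein in PBS, 2% BSA, salmon testes DNA and 50 µM zinc acetate. The proteins were transcription factors fused at the N-terminus to polyhistidine and DsRed, expressed in E. coli BL21-CodonPlus and purified on Ni–NTA.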

Chain of OsWRKY34 (Q0JBA9 entry or part of it): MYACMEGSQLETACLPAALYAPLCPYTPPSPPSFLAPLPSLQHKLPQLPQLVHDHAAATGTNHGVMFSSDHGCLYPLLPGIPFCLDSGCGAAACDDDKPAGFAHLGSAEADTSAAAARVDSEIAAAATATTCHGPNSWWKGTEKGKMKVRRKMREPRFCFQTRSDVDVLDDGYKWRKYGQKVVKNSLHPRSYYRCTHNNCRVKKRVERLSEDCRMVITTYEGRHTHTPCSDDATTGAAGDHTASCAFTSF

Sequence	binding signal
CATATGCACTAACAAAACCGAGTAGGAGGGTGGGTATTTGCGGAGTCACCTAGTGCAG	8580 fluorescence intensity (a.u.)
GTCTTATTGTGGTTGGGAGTTTAACGGTGTACCGAAGAAACGGAGTCACCTAGTGCAG	8780 fluorescence intensity (a.u.)
TTAGGTCGGGTTTTTCCCGTTTCTCGTTTCTATGGCGATGCGGAGTCACCTAGTGCAG	8750 fluorescence intensity (a.u.)
TTCGAAATATTTGACACCGTTGACTTTTTAGCACATGTTTCGGAGTCACCTAGTGCAG	30000 fluorescence intensity (a.u.)
CCGCCGCCGCCGCCGCCGACCTTGTCACTCCGGCCGCTGCCGGAGTCACCTAGTGCAG	9390 fluorescence intensity (a.u.)
ATATTTAAAAAAGTCAACGGCGTCAAACATTTTGAAACGGCGGAGTCACCTAGTGCAG	16800 fluorescence intensity (a.u.)
ATGGTTGGTTTCGTGCTCTGTTTTTTTTTGGGAGAATTCGCGGAGTCACCTAGTGCAG	12800 fluorescence intensity (a.u.)
AGATGGATGCTCTGCCCGCCGCCCTACCACCCTCTGCCATCGGAGTCACCTAGTGCAG	8030 fluorescence intensity (a.u.)
TTCGTTAAATTATTTTTCTTTTTCGTTTTTTTTTTTTGTTCGGAGTCACCTAGTGCAG	8930 fluorescence intensity (a.u.)
CATCCGTTTCAAAATGTTTGACACCGTTGACTTTTTAGCACGGAGTCACCTAGTGCAG	26200 fluorescence intensity (a.u.)
ACCTCGTACCTCGCCGCTGTTCCGTTCCGTGCTCTGTGTCCGGAGTCACCTAGTGCAG	18700 fluorescence intensity (a.u.)
TCCATCCCGGCCCGGCACTGCACACACGCGCGTAGTACCACGGAGTCACCTAGTGCAG	8130 fluorescence intensity (a.u.)
CTCAACCTCTCGGTCGTCGGCCTCGTCCTCCGGGCCGGCACGGAGTCACCTAGTGCAG	12000 fluorescence intensity (a.u.)
ATATACATGTGATAGCTTCGTCTCAAGATACATTGTCCTACGGAGTCACCTAGTGCAG	9500 fluorescence intensity (a.u.)
TGTCGTCCTTCAGGCCAACTTTGTCTTCCTTTGTTTCGACCGGAGTCACCTAGTGCAG	16400 fluorescence intensity (a.u.)
GTTGACCGTTGACCTTTTTGTGGGTCAACTCAATCAAGACCGGAGTCACCTAGTGCAG	16600 fluorescence intensity (a.u.)
GCGCTCGCCGCTGCCGCAAGCTCGCCTCCGACCCCGGCCACGGAGTCACCTAGTGCAG	9530 fluorescence intensity (a.u.)
CGGCGCGGCGGAAGGAGGAGGGGTGGTGGATTCGTAGGGGCGGAGTCACCTAGTGCAG	14600 fluorescence intensity (a.u.)
CTCGAGCGGCGGTGGGGATGGGGATGGGGCGGCGGCGACGCGGAGTCACCTAGTGCAG	17000 fluorescence intensity (a.u.)
TTTCTTTCTTTCTTTCTTGGGATCTTTTCCTTCTTTTTTTCGGAGTCACCTAGTGCAG	12600 fluorescence intensity (a.u.)
CGTCGAGTATCTGTATCTCTAAGCATTTCTTGTTGACTTTCGGAGTCACCTAGTGCAG	10600 fluorescence intensity (a.u.)

Sequence	binding signal
GGGAGGGAGCCAGAGCGGCGGGCGTGGGGTTGGAGGAGGGCGGAGTCACCTAGTGCAG	9900 fluorescence intensity (a.u.)
AAGCTGGTTTGGCTAATTGTGTTGTGTAACTATAAATCTTCGGAGTCACCTAGTGCAG	8280 fluorescence intensity (a.u.)
ACCGTGTCGAGCTATGTCTCCTCATCCTCGCTATGTTTCACGGAGTCACCTAGTGCAG	14800 fluorescence intensity (a.u.)
TGGGAGTGTTGTTATTCTCGTGCGCGTTGTGGTTAGTGGGCGGAGTCACCTAGTGCAG	9630 fluorescence intensity (a.u.)
CCGCCGCCCACCTCATGCCTTGCGCGGTGCCCGTGAGAGACGGAGTCACCTAGTGCAG	8250 fluorescence intensity (a.u.)
GCCCTCGTCGTCGTCCGACCACCCGATCCCGACGAGAACCCGGAGTCACCTAGTGCAG	8690 fluorescence intensity (a.u.)
TTGCTTGTTGATTGATTCGTTTTTGTCAATTTTGAAGTTTCGGAGTCACCTAGTGCAG	8470 fluorescence intensity (a.u.)
GTCGGCGCCCATAGTTTTTTTCCGCAAGGGTTTTCTACGTCGGAGTCACCTAGTGCAG	8810 fluorescence intensity (a.u.)
AATTTTCCGTTTCTCCTTTTCTTGCTTTGTTTTTTCCTTGCGGAGTCACCTAGTGCAG	15200 fluorescence intensity (a.u.)
ACCTCTAACCGCCACTAGTTTTTTATACTCTTCTCTATAGCGGAGTCACCTAGTGCAG	8470 fluorescence intensity (a.u.)
AACTTCAGTCCTTTTCCATCACATCAACCTGTCATATACACGGAGTCACCTAGTGCAG	8220 fluorescence intensity (a.u.)
TTAAACGGTCATTCTTGTGTTTTTCCTGTATTTTCTAATCCGGAGTCACCTAGTGCAG	9220 fluorescence intensity (a.u.)
ACATGGGAATTTTGGTGGGATGGGGATGGGGATGGGGAATCGGAGTCACCTAGTGCAG	34000 fluorescence intensity (a.u.)
GGTGGTCGGGGCTCTGACGCGGCGGGGCGGCGGAGGTGGTCGGAGTCACCTAGTGCAG	10800 fluorescence intensity (a.u.)
GTGTTTTGCAAGGTTGTTTCTTTACCTTATCTATATACATCGGAGTCACCTAGTGCAG	9790 fluorescence intensity (a.u.)
TTTTTTTTCTTTCTGTTCTGTTTCTGTTGAGAAACAAAGACGGAGTCACCTAGTGCAG	8450 fluorescence intensity (a.u.)
GTAGCCGCTTCCTGCCTTCCTTCCCCTTGCTCTTGCATTTCGGAGTCACCTAGTGCAG	8340 fluorescence intensity (a.u.)
ATCTGTTCGTGGGTTGCTTGCTCAGTCGACCAATCGTTGACGGAGTCACCTAGTGCAG	19200 fluorescence intensity (a.u.)
CTCTGCTCAGTGCTGCTCACTGCCTCACTCACACTGTCACCGGAGTCACCTAGTGCAG	11000 fluorescence intensity (a.u.)
AGTGACCCTTATCTCTTCACCTATCTCTCTCCCTTCCCCTCGGAGTCACCTAGTGCAG	9580 fluorescence intensity (a.u.)
TCTCTTCGCTCTGCCCACTTGCTAAACCATACCGGCGATACGGAGTCACCTAGTGCAG	9960 fluorescence intensity (a.u.)

Sequence	binding signal
TCCTTTTTTTTGGGTGCTTTTCTTTTGTATAGCACTGTACCGGAGTCACCTAGTGCAG	65500 fluorescence intensity (a.u.)
GTCCGCTGCTTTTCTCCCTTGTCGGTTATTTTACCTCTTCCGGAGTCACCTAGTGCAG	18900 fluorescence intensity (a.u.)
GCGGTGGAGAGTGGTGGGAGGTTGGGGAGAAGGCGGCGGCCGGAGTCACCTAGTGCAG	14800 fluorescence intensity (a.u.)
ATTTCCAAGCTCTCTTTGCAGTTACTCCTCGGTGTGCTCCCGGAGTCACCTAGTGCAG	8250 fluorescence intensity (a.u.)
CATCGTTGAACTTTATCGTGCCCTTCACACCATTCCGTCGCGGAGTCACCTAGTGCAG	8130 fluorescence intensity (a.u.)
AATTCCCAAAATATACAGTTTTTGTTATTCAGATGTTTACCGGAGTCACCTAGTGCAG	8130 fluorescence intensity (a.u.)
CTCCGTTTTCACCCCTATGTATAGTTTATATGTAAATTGCCGGAGTCACCTAGTGCAG	8830 fluorescence intensity (a.u.)
TTCTACACTCTCTTGATCAGCTCTCACCACTATGTACACTCGGAGTCACCTAGTGCAG	8860 fluorescence intensity (a.u.)
TGGGTGGGTTGGGTGGGTGGGTGGGTGCGCGGCGGGTATGCGGAGTCACCTAGTGCAG	32800 fluorescence intensity (a.u.)
TCCCCTTCGCCCTTCGTCGTCGTCGTCGTCGTCGTTCGTCCGGAGTCACCTAGTGCAG	8050 fluorescence intensity (a.u.)
AATTTTGTATATTCGTTTGCACGTTTTTAAAACTCCTAAACGGAGTCACCTAGTGCAG	65500 fluorescence intensity (a.u.)
CACCTCACCCTCACCCGCACACGCCGACACCCCGACGCGTCGGAGTCACCTAGTGCAG	9390 fluorescence intensity (a.u.)
AATAGATGACGCCGTTGATTTTTTCTCACATGTTTGACCACGGAGTCACCTAGTGCAG	11700 fluorescence intensity (a.u.)
GTATAGGGGAGAGGGTGGGCGGGTGATCACTGGGTGGGTGCGGAGTCACCTAGTGCAG	12200 fluorescence intensity (a.u.)
CGTAGTAATGTCTGAATTCACCGCCTTAATCCTGTCACGACGGAGTCACCTAGTGCAG	8450 fluorescence intensity (a.u.)
TAGATTCTCTTTCTATTTTCTTTCCACTTAGCTTAGATATCGGAGTCACCTAGTGCAG	9100 fluorescence intensity (a.u.)
TGTCTACATACGCTCAATCCATTATTCCCCTATTACATCACGGAGTCACCTAGTGCAG	9500 fluorescence intensity (a.u.)
CACTAGGTGAGCAATTTTGTTACCACGTCCATGTGCTGATCGGAGTCACCTAGTGCAG	8810 fluorescence intensity (a.u.)
ATATATGTTCTCTTAGTGTCTTTATTTTTAATATTTTTAACGGAGTCACCTAGTGCAG	8530 fluorescence intensity (a.u.)
GGCTTCCCGTTGCGCGCGCGTCCCATCCTCGCCGGCGCTTCGGAGTCACCTAGTGCAG	8470 fluorescence intensity (a.u.)
CGGGTTCAATATATTGTTTTTTTTAAGACTGGTTCAATATCGGAGTCACCTAGTGCAG	8880 fluorescence intensity (a.u.)

Sequence	binding signal
GGGTATAAAGTCACTCTATTCGTTCTCACCGTTTTTTCGGCGGAGTCACCTAGTGCAG	8150 fluorescence intensity (a.u.)
GCGCTTCGATTTGGTTTGGTTTGATTCGGTTTGCGAGATGCGGAGTCACCTAGTGCAG	8780 fluorescence intensity (a.u.)
CTTCCAGGCAGTTGTTCTGTATCCTCTTCTTGTTGCAACACGGAGTCACCTAGTGCAG	8920 fluorescence intensity (a.u.)
CTTTTGTGCTCATCTGAACTTCTGAAGTATCATAAAGAAGCGGAGTCACCTAGTGCAG	31400 fluorescence intensity (a.u.)
CCTCGCTCTCCATGGTGGTGGTGGTGGTCAGGTGGTGGGGCGGAGTCACCTAGTGCAG	18800 fluorescence intensity (a.u.)
GGAGAAAAAGGGGAGGGAGGGAGATGATGACGTGTAGGGGCGGAGTCACCTAGTGCAG	8550 fluorescence intensity (a.u.)
TAAGACGAATGGTCAAACATGTAAGAAAAAGTCAACGGTACGGAGTCACCTAGTGCAG	12900 fluorescence intensity (a.u.)
CCTTTCGTTTTATATTATAATTCGTTTTGACTTTTTTCTTCGGAGTCACCTAGTGCAG	10500 fluorescence intensity (a.u.)
TCTTTGTTATAATTATGGGGTTGGTTTTATTCGTTTTCGACGGAGTCACCTAGTGCAG	21900 fluorescence intensity (a.u.)
AATTCATTTGTCTTGGTACGCTGTTGGGGCGTAATAGGGGCGGAGTCACCTAGTGCAG	13200 fluorescence intensity (a.u.)
TTTATTCTCTGTTCCTCTTTTTTTCATATTCGTTTTTCACCGGAGTCACCTAGTGCAG	13200 fluorescence intensity (a.u.)
TATCTCTCTCCCGCTGACAACCCGGTCACACCGAACCAACCGGAGTCACCTAGTGCAG	8990 fluorescence intensity (a.u.)
GTAGGCTTTTGTTTCGGGTGGGATAATATCTTGGGGAAAGCGGAGTCACCTAGTGCAG	20700 fluorescence intensity (a.u.)
TTATTTTCTCCACTCACTACTTGTTCGTTTAGCAATTTGTCGGAGTCACCTAGTGCAG	8750 fluorescence intensity (a.u.)
CGTGCATCCGCTGCGCTGTGCTGCCATTTCTCTTCAGCTTCGGAGTCACCTAGTGCAG	10600 fluorescence intensity (a.u.)
CTCGCTTCTTCTTCCTTCTTTCCGTCCTCGCCGCCCCGCGCGGAGTCACCTAGTGCAG	8470 fluorescence intensity (a.u.)
TTCCTTTTTTTATGCAACTTTGACAAGCCTAATAGATATACGGAGTCACCTAGTGCAG	8500 fluorescence intensity (a.u.)
GTTGACTCGCACTTTTTGTAATTATGTGTTACATGGTTTCCGGAGTCACCTAGTGCAG	8810 fluorescence intensity (a.u.)
ACGCTTACAACATGCGCATACACGCACACCCAATCCTATGCGGAGTCACCTAGTGCAG	11000 fluorescence intensity (a.u.)
AAACGTCAAAAGACTCAAAACCCAAAACCCGCGTGCTGACCGGAGTCACCTAGTGCAG	8030 fluorescence intensity (a.u.)
CATACTGTTCCACTCGCCCTCGTTTTCTCCGCCACCGAGCCGGAGTCACCTAGTGCAG	8450 fluorescence intensity (a.u.)
